In assay [1] the target is DNA repair nuclease/redox regulator APEX1 (Homo sapiens) (UniProt P27695). The assay can be described thus: qHTS Validation Assay for Inhibitors of the Human Apurinic/apyrimidinic Endonuclease 1 (APE1) (AID 1705; further: potency means the concentration at half of the fitted maximal effect). The method in brief: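 Human APE1 was preincubated with compound for 15 min at room temperature, then 50 nM (final) THF-abasic double-stranded DNA substrate bearing 5'-TAMRA and 3'-BHQ-2 was added. Incision-driven fluorescence rise (ex 525/em 598 nm) was read kinetically.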

Assay [2] is described as follows: Counterscreen for APE1 Inhibitors: Fluorescent Dye Displacement Validation Assay (AID 1707). The method in brief: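 Endpoint fluorescence read at 480 nm excitation / 540 nm emission; DNA-binding compounds lower signal by displacing 250 nM Thiazole Orange from 50 nM dsDNA containing a tetrahydrofuran abasic site, Tris-HCl pH7.5 buffer with NaCl and MgCl2.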
For orientation: The purpose of a counterscreen is to sort out artefacts and off-target activity.

Assay [3] can be described thus: qHTS for differential inhibitors of proliferation of Plasmodium falciparum line 7G8 (AID 1815).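 Further: parasite growth measured after three days of incubation.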 Further: potency means the concentration at half of the fitted maximal effect. For orientation: qHTS replaces the single test concentration by a dilution series.
Assay [4] is described as follows: qHTS for differential inhibitors of proliferation of Plasmodium falciparum line GB4 (AID 1816).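 Further: parasite growth measured after 72 h incubation.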 Further: potency means the concentration at half of the fitted maximal effect. The note with it: Potency: Plasmodium falciparum GB4 proliferation inhibition.
A short description of assay [5]: qHTS for differential inhibitors of proliferation of Plasmodium falciparum line 3D7 (AID 1876). Further: potency means the concentration at half of the fitted maximal effect.
The nature of assay [6]: qHTS for differential inhibitors of proliferation of Plasmodium falciparum line D10 (AID 1877).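 Further: parasites grown with compound for 72 h before DNA staining.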 Further: potency means the concentration at half of the fitted maximal effect.
Assay [7] is described as follows: qHTS for differential inhibitors of proliferation of Plasmodium falciparum line Dd2 (AID 1882). Further: nearly all actives have a fitted effect of over 65% in size. Further: potency means the concentration at half of the fitted maximal effect. The conditions noted are these: Potency: Plasmodium falciparum Dd2 proliferation inhibition. In short, it runs like this: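 SYBR Green DNA fluorescence (ex 485, em 535 nm) after overnight lysis quantifies parasite growth; compound exposure lasted 72 h at 37 C on infected red cells at 2.5% hematocrit, 0.3% parasitemia (final). Artemisinin 0.29 uM and vehicle wells define normalization.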

A short description of assay [8]: qHTS for differential inhibitors of proliferation of Plasmodium falciparum line HB3 (AID 1886).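 Further: parasites grown with compound for 72 h before SYBR Green readout.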 Further: potency means the concentration at half of the fitted maximal effect. The note with it: Potency: Plasmodium falciparum HB3 proliferation inhibition.
Assay [9] in a line: qHTS Assay for Modulators of Human Peripheral Myelin Protein 22 (PMP22) Expression/Activity (AID 1967; active means well fitted curve in the direction sought with a large enough effect in the signal ratio; the % refers to the signal ratio). In short, it runs like this: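 MSC80 mouse Schwann cells stably carrying Pmp22 promoter–green click beetle luciferase plus EF-alpha–red luciferase control were dosed for 24h at 37 °C. Dual-colour luminescence was filter-overlap corrected; %Activity came from green/red ratio versus untreated cells.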

The target of assay [10] is Ferritin light chain (Equus caballus) (UniProt P02791). The assay can be described thus: qHTS Validation Assay for Identification of Novel General Anesthetics (AID 2323). Further: series mostly up to about 77 µM. In short, it runs like this: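 Competitive displacement of profluorescent 1-aminoanthracene (1-AMA, 50% saturated solution in PBS) from 10 uM horse-spleen apoferritin. Compounds incubated 10 min at room temperature; fluorescence read at 380 nm excitation/535 nm emission, normalized to free 1-AMA and complex, fitted with four-parameter Hill equation.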

The target of assay [11] is ATP-dependent DNA helicase Q1 (Homo sapiens) (UniProt P46063). The assay can be described thus: qHTS Validation Assay for Inhibitors of RecQ-Like Dna Helicase 1 (RECQ1) (AID 2353). Further: potency means the concentration at half of the fitted maximal effect. In short, it runs like this: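 RECQ1T1 50 nM; forked duplex (20 bp + 30-nt ss tails) 200 nM, ATP 2 mM final; pH 8.0, 2 mM MgCl2, 2.5 ug/ml poly(dI-dC); 15 min compound preincubation; discontinuous kinetic read over 2 h at RT.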

Assay [12] has as its target RecQ-like DNA helicase BLM (Homo sapiens) (UniProt P54132). The assay can be described thus: qHTS Validation Assay for Inhibitors of Bloom's syndrome helicase (BLM) (AID 2364). Further: potency means the concentration at half of the fitted maximal effect. The method in brief: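 50 nM BLM preincubated 15 min at room temperature with compound in pH 8.0 Tris buffer containing 2.5 ug/ml poly(dI-dC); started with 200 nM TAMRA/BHQ-2 forked duplex and 2 mM ATP (final). Unwinding read as TAMRA fluorescence increase, two reads 2 h apart.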

Assay [13] can be described thus: qHTS for differential inhibitors of proliferation of Plasmodium falciparum line W2 (AID 1883).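 Further: parasites grown with compound for 72 h before lysis and staining.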 Further: potency means the concentration at half of the fitted maximal effect. The note with it: Potency: Plasmodium falciparum W2 proliferation inhibition.
Assay [14] in a line: Cell Viability - LYMP1-002 - Assay at 24 hr (AID 993). In short, it runs like this: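 Acute toxicity is measured as concentration-dependent loss of cellular ATP in a human lymphoblastoid line (Coriell LYMP1-002) after 24 h treatment in complete medium. ATP is quantified by luciferase luminescence and AC50 derived by Hill modelling.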
Assay [15] is described as follows: qHTS Assay for Identification of Small Molecule Inducers of Hypoxia Response (AID 2120; active means well fitted curve in the direction sought with a large enough effect in the signal ratio, with a control signal flat, not every such curve was filed as active; the % refers to the signal ratio). In short, it runs like this:
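Cell-based qHTS for reporter induction: hypoxia response element controlled beta-lactamase in ME-180 cells. Compounds incubated 17 h at 37 degrees C; activity from blue/green (460/530 nm) ratio, inducers ranked by AC50.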

The nature of assay [16]: Cell Viability - LYMP1-002 - Assay at 40 hr (AID 994). Further: nearly all actives have a fitted effect of over 60% in size. In short, it runs like this: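 Cells are plated at 2500 per well and rested 5 hr at 37 C. Compounds are added and incubated 40 hr at 37 C. CellTiter-Glo reagent is added for 30 min at room temperature before luminescence is read.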
Assay [17] addresses Endonuclease 4 (Escherichia coli (strain K12)) (UniProt P0A6C1). The assay can be described thus: Counterscreen for APE1 Inhibitors: qHTS Validation Assay for Inhibitors of Endonuclease IV (AID 1708). In short, it runs like this:
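Conditions: 2 nM enzyme, 50 nM TAMRA/BHQ-2 substrate, pH 7.5 Tris buffer with 2 mM MgCl2, RT. Compound preincubation 15 min; readout three fluorescence reads 60 s apart, third-minus-first.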

The target of assay [18] is alpha-glucosidase (Oryza sativa, rice) (UniProt Q653V4). Nature of the assay: Counterscreen for Glucocerebrosidase Inhibitors: qHTS Assay for Rice alpha-Glucosidase at pH 5.0 (AID 997). The method in brief:
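Endpoint fluorogenic assay at pH 5.0: compounds (0.7 nM to 77 uM) titrated against 4 nM rice enzyme and 400 uM 4-MU-alpha-glucoside for 20 min at room temperature; NaOH/glycine stop, read ex 365/em 440 nm, Hill-fitted AC50.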

Results filed as inconclusive are left out. Activity calls are given as the source filed them. Unless noted, the call rests on the fitted dose curve; in most records, active means well fitted curve in the direction sought with a large enough effect; inconclusive means small, poorly fitted or top-dose-only effect, or another doubt; inactive means no such curve, though single readings can be large; an effect the other way counts as inactive or inconclusive.

Chain of ATP-dependent DNA helicase Q1 (Homo sapiens) (P46063 whole entry, looked up): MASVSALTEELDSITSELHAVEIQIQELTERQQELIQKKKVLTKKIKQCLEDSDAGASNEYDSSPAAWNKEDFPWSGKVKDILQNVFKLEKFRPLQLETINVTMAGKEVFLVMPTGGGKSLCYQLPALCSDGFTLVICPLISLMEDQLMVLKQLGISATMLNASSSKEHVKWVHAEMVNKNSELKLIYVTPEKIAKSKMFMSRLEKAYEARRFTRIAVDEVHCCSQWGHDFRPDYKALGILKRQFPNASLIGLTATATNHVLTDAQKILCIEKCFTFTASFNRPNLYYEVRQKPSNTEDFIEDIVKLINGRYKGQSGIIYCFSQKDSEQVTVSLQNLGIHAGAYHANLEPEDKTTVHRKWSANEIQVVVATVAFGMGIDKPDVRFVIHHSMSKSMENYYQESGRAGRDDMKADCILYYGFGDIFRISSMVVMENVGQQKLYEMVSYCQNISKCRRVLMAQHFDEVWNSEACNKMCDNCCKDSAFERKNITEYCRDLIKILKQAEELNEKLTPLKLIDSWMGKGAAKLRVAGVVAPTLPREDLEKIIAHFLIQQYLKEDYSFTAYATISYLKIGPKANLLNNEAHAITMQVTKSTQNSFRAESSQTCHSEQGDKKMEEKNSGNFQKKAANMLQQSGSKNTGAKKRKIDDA
Chain of RecQ-like DNA helicase BLM (Homo sapiens) (P54132 whole entry, looked up): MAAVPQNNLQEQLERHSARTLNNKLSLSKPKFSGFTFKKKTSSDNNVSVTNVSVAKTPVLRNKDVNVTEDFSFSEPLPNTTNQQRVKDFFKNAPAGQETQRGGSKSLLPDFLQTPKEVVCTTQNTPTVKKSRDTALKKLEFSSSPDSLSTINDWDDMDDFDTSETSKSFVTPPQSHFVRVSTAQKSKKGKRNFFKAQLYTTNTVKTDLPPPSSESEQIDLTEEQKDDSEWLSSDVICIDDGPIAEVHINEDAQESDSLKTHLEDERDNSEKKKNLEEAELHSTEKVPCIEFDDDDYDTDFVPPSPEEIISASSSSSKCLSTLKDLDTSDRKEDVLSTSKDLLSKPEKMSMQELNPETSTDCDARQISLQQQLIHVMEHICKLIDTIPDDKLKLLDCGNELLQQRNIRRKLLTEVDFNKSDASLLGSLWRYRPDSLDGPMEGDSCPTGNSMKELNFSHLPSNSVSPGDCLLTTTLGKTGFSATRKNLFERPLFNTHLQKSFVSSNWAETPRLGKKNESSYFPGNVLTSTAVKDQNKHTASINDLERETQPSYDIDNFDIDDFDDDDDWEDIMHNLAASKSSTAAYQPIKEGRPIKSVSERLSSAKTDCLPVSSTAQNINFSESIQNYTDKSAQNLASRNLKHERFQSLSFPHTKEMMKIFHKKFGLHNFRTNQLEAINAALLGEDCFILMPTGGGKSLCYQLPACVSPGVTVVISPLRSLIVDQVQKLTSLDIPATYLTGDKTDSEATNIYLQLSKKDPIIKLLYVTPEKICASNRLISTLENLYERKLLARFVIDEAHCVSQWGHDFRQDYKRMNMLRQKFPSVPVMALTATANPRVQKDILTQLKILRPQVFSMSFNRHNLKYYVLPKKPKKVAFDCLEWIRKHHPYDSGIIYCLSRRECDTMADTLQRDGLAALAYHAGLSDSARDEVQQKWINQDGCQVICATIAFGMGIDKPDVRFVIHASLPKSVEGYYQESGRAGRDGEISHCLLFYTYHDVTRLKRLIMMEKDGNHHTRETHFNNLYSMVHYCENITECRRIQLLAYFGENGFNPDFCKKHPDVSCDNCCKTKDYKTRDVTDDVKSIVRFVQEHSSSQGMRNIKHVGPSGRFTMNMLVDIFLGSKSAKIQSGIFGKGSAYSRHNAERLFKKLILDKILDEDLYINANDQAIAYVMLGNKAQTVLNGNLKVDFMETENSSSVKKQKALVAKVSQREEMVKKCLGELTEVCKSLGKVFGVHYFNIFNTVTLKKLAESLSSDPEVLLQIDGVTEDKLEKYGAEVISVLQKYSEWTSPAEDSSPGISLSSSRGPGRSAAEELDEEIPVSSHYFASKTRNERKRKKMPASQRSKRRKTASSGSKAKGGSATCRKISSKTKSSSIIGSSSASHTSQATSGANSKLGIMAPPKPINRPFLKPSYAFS
Chain of Ferritin light chain (Equus caballus) (P02791 2-175 limits assumed): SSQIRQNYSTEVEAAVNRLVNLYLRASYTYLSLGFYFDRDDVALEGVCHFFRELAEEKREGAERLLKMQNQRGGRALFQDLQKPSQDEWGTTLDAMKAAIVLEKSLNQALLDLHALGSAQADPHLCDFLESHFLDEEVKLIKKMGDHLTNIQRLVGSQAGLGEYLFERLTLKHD
Chain of DNA repair nuclease/redox regulator APEX1 (Homo sapiens) (P27695 whole entry, looked up): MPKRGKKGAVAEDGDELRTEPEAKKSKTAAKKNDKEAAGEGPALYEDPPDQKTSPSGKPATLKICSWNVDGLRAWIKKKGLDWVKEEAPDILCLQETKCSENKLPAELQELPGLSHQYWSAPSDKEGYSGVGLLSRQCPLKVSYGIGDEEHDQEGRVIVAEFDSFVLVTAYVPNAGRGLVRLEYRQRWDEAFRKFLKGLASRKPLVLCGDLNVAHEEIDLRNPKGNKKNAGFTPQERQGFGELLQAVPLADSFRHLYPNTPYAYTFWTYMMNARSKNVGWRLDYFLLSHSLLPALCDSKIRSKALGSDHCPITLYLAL

Turning to `CO/N=C(\C(=O)N[C@@H]1C(=O)N2C(C(=O)O)=C(COC(C)=O)CS[C@H]12)c1csc(N)n1` (stereo in doubt), the Potency was 2.24 µM (active) in [1] and 10 µM (active) in assay [11]. Moreover, the Potency result in assay [2], in assay [3], in assay [4], in assay [5], in assay [6] and in [7] was “inactive” throughout. Further, the Potency result in [8], in [10] and in [12] was “inactive” throughout. Further, the call in [9] was inactive.

With `CCCCCC(O)c1cccc(OCc2ccc3ccccc3n2)c1` (configuration not stated), the Potency entry in assay [2] and in [11] was “inactive” in each case. The Potency in assay [3] is 6.31 µM (active); in assay [4], 10 µM (active); in assay [6] it was 15.8 µM (active); in [7] it was 7.94 µM (active); in assay [13], 6.31 µM (active); in [8] it was 12.6 µM (active).

As to `C=C[C@@H]1CN2CC[C@@H]1C[C@H]2[C@H](O)c1ccnc2ccc(OC)cc12`, the Potency entry in assay [1], in assay [2], in [10], in assay [11] and in [12] was “inactive” in each case. Further, the Potency in assay [7] is 0.316 µM (active).

With `COc1ccccc1N1CCN(CCCCNS(=O)(=O)c2cccc3c(N(C)C)cccc23)CC1`, the Potency result in [1], in assay [2], in assay [10] and in assay [11] was “inactive” throughout. For the same compound, the Potency in assay [3] is 7.94 µM (active); in assay [4], 14.1 µM (active); in assay [5], 10 µM (active); in [7], 10 µM (active); in [13], 3.55 µM (active); in [8], 12.6 µM (active).

Turning to `C#C[C@]1(O)CC[C@H]2[C@@H]3CCc4cc(O)ccc4[C@H]3CC[C@@]21C`, the Potency result in assay [14] is “inactive”. For the same compound, the call in [15] was inactive.

With `COc1ccc(NC(=O)/C=C/c2ccc(Cl)cc2)cc1`, the Potency result in assay [1], in [2], in assay [10] and in assay [11] was “inactive” each time. Further, the Potency in assay [3] is 10 µM (active); in assay [4], 11.2 µM (active); in assay [5] it was 11.2 µM (active); in assay [6] it was 8.91 µM (active); in [13], 10 µM (active); in assay [8], 12.6 µM (active).

Consider `c1ccc2sc(SSc3nc4ccccc4s3)nc2c1`, for which the Potency result in assay [14] and in assay [16] was “inactive” each time. The result in [15] was inactive.

Take `CC(C)(C=O)Cc1cc(C(C)(C)C)c(O)c(C(C)(C)C)c1`: the Potency result in assay [2], in assay [3], in assay [4], in assay [5], in assay [6] and in assay [7] was “inactive” throughout. In addition, the Potency entry in assay [13], in assay [8] and in assay [11] was “inactive” each time.

In the case of `COc1cc(CNC(=O)CCCC/C=C/C(C)C)ccc1O`, the Potency entry in [14] and in [16] was “inactive” each time.

With `CC(COc1ccc(/C=C/c2ccccc2)cc1)[N+](C)(C)C` (configuration not stated), the Potency result in assay [2], in assay [17], in [10], in assay [11] and in assay [12] was “inactive” each time. Moreover, the Potency in assay [3] is 7.08 µM (active); in assay [4], 2.24 µM (active); in assay [5], 1.26 µM (active); in assay [6], 2.24 µM (active); in [7], 5.01 µM (active); in [13] it was 2.82 µM (active). Further, the Potency in assay [8] is 2 µM (active).

Turning to `N#C/C(=C\c1c[nH]c2ccccc12)C(=O)c1ccc(O)c(O)c1`, the call in assay [18] was inactive. Besides, in [17], the Potency entry is “inactive”. In addition, the Potency in assay [4] is 12.6 µM (active); in assay [5] it was 12.6 µM (active); in [6] it was 15.8 µM (active); in assay [13], 8.91 µM (active); in assay [8], 12.6 µM (active); in assay [11] it was 8.91 µM (active). In addition, in [12], the Potency was 11.2 µM (active).

`Oc1cc(O)cc(/C=C/c2ccc(O)c(O)c2)c1`: the Potency entry in [1], in assay [17], in assay [10] and in assay [11] was “inactive” throughout. Also, the Potency in assay [4] is 8.91 µM (active); in [5] it was 10 µM (active); in [7], 12.6 µM (active); in [13] it was 10 µM (active); in assay [8] it was 12.6 µM (active).

Regarding `NCCO`, the Potency result in assay [14] and in assay [16] was “inactive” each time. For the same compound, the result in assay [15] was inactive.

As to `NC[C@@H]1O[C@H](C23CC4CC(CC(C4)C2)C3)Cc2c1ccc(O)c2O`, in assay [18], the call was inactive. For the same compound, the Potency result in [2], in assay [17], in assay [11] and in assay [12] was “inactive” throughout. Besides, the Potency in [3] is 2 µM (active); in [4] it was 2 µM (active); in assay [5] it was 2.24 µM (active); in [6] it was 3.16 µM (active); in [7] it was 8.91 µM (active); in assay [13], 2.24 µM (active). The Potency in [8] is 2.82 µM (active).

On to `Oc1cc2c(cc1O)CN(C(=S)NCCc1ccc(Cl)cc1)CCC2`, for which the Potency entry in [2], in [17] and in assay [11] was “inactive” in each case. Also, the Potency was 8.91 µM (active) in assay [3], 12.6 µM (active) in assay [6], 8.91 µM (active) in assay [7] and 8.91 µM (active) in assay [8].

Consider `Nc1ccc(O)c([N+](=O)[O-])c1`, for which the Potency entry in [14] and in [16] was “inactive” throughout. Further, in [15], the call was inactive.

Source of the values: PubChem BioAssay (NCATS).
